Results: PubChem BioAssay AID1817 (Sanford-Burnham Center for Chemical Genomics, 2009)
About 50 (0.02%) of roughly 290,000 compounds were called active. The entries come from a sample that favours actives as a whole. Entries with a potency or affinity are not part of this list. Unmarked numbers belong to inactive results.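 How the source made its calls: active means displacement of at least 50% at 20 µM, with a fluorescence ratio check between 0.3 and a set limit; inactive means the rest.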

Molecular target: E3 ubiquitin-protein ligase SIAH1 (Homo sapiens) (UniProt Q8IUQ4)
Sequence (Q8IUQ4 whole entry, looked up): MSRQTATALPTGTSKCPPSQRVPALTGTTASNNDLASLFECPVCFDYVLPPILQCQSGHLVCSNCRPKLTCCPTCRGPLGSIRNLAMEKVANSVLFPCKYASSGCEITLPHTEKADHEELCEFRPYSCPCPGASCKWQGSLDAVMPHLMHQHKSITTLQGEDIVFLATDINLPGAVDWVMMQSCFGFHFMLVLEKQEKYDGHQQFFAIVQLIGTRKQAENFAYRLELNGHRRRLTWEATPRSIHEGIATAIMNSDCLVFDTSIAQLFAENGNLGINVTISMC
Assay: Siah-1 peptide-binding antagonists, primary screen, biochemical, fluorescence polarization, rhodamine-plectin, uHTS (AID 1817);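 further: plate controls were Siah plus tracer with DMSO for no effect and tracer alone without Siah for full effect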
Details: Siah-1 / rhodamine-plectin peptide fluorescence polarization; at 20 µM; hits give high values

SMILES | displacement
Cc1ccc(N2C(=O)NC(=O)/C(=C\C=C\c3ccco3)C2=O)cc1 | 12.1%
Cc1cccc(C)c1NC1=NCCCCS1 | -1.2%
O=[N+]([O-])c1ccc(N2CCNCC2)cc1NCc1ccco1 | -3.7%
O=C(O)C1C2CCC(O2)C1C(=O)Nc1ccc(F)c(F)c1 (stereo not given) | 10.6%
O=C1NC(=S)N(Cc2ccco2)C(=O)/C1=C\c1cccs1 | 21.3%
CCOC(=O)c1c(NS(=O)(=O)c2ccccc2)n(CCCOC)c2nc3ccccc3nc12 | 67% (active)
CC(C)c1ccc(N2C(=O)NC(=O)/C(=C\C=C\c3ccco3)C2=O)cc1 | 14.6%
CC(C)c1ccc(N2C(=O)NC(=O)/C(=C/C=C/c3ccco3)C2=O)cc1 | 51.8% (active)
C=C1C(=O)O[C@@H]2C[C@@H](C)[C@H]3C=CC(=O)[C@]3(O)C[C@@H]12 | 51.6% (active)
C=C1C(=O)O[C@H]2C[C@@H](C)[C@@H]3C=CC(=O)[C@@]3(C)C[C@H]12 | 12.6%
Cc1ccccc1-n1c(O)c(/C=N/N2CCOCC2)c(=O)[nH]c1=S | 2.7%
CCCCCn1c(NC(=O)c2ccco2)c(C(=O)OCC)c2nc3ccccc3nc21 | 64.6% (active)
CCCC12CN3CCN(C1)CC(CCC)(C3)C2=O | 8.2%
Cc1cc(C=O)c(C)n1C1CCCCC1 | 2.7%
CCOC(=O)c1c(N)n(CCCOC(=O)c2ccco2)c2nc3ccccc3nc12 | 2.6%
C=C1C(=O)O[C@@H]2C[C@@H](C)[C@@H]3C=CC(=O)[C@@]3(C)[C@@H](O)[C@H]12 | 4.7%
CCCCn1c(NC(=O)c2ccco2)c(C(=O)OCC)c2nc3ccccc3nc21 | 4.9%
COCCCn1c(N)c(C(=O)OCCOC)c2nc3ccccc3nc21 | 2.9%
COc1ccc(NC(=O)N2CCC3(CC2)OCCO3)cc1 | -2.3%
CCCCn1c(NS(=O)(=O)c2ccc(C)cc2)c(C(=O)OCC)c2nc3ccccc3nc21 | 34.7%
